About 79,000 compounds went through this panel and 15% of them were active in at least one assay; those are over-represented in the sample as a whole. Values without a mark were called inactive. Activity calls are given as the source filed them. No stated cut-off is given here; in the data, active means growth inhibition above about 70%; inactive means the rest.
Legend:
[1] = NCI Yeast Anticancer Drug Screen. Data for the rad50 strain (AID 155);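 further: 0% = growth of vehicle-only cultures of the same strain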; conditions: S. cerevisiae rad50 strain growth inhibition, hits give high values
Procedure, shortened: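 Vehicle-treated cultures provide the reference for the growth inhibition reported for compound-exposed, repair-deficient yeast.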

[2] = NCI Yeast Anticancer Drug Screen. Data for the mec2-1 strain (AID 157); conditions: S. cerevisiae mec2-1 strain, hits give high values
Procedure, shortened: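 Cells of the genetically defined mec2-1 yeast strain are incubated with test compound. Inhibition of growth is calculated against vehicle-treated controls.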

[3] = NCI Yeast Anticancer Drug Screen. Data for the sgs1 mgt1 strain (AID 161);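 further: 0% = growth of cultures given vehicle only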; conditions: S. cerevisiae sgs1 mgt1 strain, hits give high values
Procedure, shortened: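 Genetically altered yeast, compound exposure, growth inhibition relative to vehicle.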

[4] = NCI Yeast Anticancer Drug Screen. Data for the cln2 rad14 strain (AID 165);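 further: 0% = growth equal to vehicle treated cultures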; conditions: S. cerevisiae cln2 rad14 strain, hits give high values
Procedure, shortened: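 The screen exposed genetically defined yeast (cln2 rad14) to test compounds and scored growth inhibition relative to vehicle-treated controls.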

[5] = NCI Yeast Anticancer Drug Screen. Data for the bub3 strain (AID 167); conditions: S. cerevisiae bub3 mutant strain, hits give high values
Procedure, shortened: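 Mutant yeast screening strain plus compound; vehicle-treated cultures serve as the 0% inhibition reference.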

[6] = NCI Yeast Anticancer Drug Screen. Data for the mlh1 rad18 strain (AID 175); conditions: S. cerevisiae mlh1 rad18 strain growth inhibition, hits give high values
Procedure, shortened: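 Compound-treated yeast growth, normalised to vehicle controls. Strain bears defined DNA repair mutations.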

[7] = at 5.0 µM (retest, dose inferred, filed as 0.5)
[8] = at 50.0 µM (retest, dose inferred, filed as 5.0)

Row | SMILES | growth inhibition [1, 7] | growth inhibition [1, 8] | growth inhibition ([1]; at 50.0 µM) | growth inhibition [2, 7] | growth inhibition [2, 8] | growth inhibition ([2]; at 50.0 µM) | growth inhibition [3, 7] | growth inhibition [3, 8] | growth inhibition ([3]; at 50.0 µM) | growth inhibition [4, 7] | growth inhibition [4, 8] | growth inhibition ([4]; at 50.0 µM) | growth inhibition [5, 7] | growth inhibition [5, 8] | growth inhibition ([5]; at 50.0 µM) | growth inhibition [6, 7] | growth inhibition [6, 8] | growth inhibition ([6]; at 50.0 µM)
1 | C1=C(c2ccccc2)OC(c2ccccc2)=C[P+]1(c1ccccc1)c1ccccc1 | 96% (active) | 98% (active) | 92.1% (active) | 98% (active) | 99% (active) | 90.8% (active) | 99% (active) | 99% (active) | 91% (active) | 93% (active) | 99% (active) | 86.8% (active) | 97% (active) | 99% (active) | 93% (active) | 95% (active) | 98% (active) | 92.7% (active)
2 | O=C(O)CSc1cc2c3ccccc3sc2c2ccccc12 | 16% | 96% (active) | 96.3% (active) | 14% | 97% (active) | 97.8% (active) | 11% | 97% (active) | 98.5% (active) | 4% | 96% (active) | 93.8% (active) | 8% | 94% (active) | 79.7% (active) | 12% | 97% (active) | 98.1% (active)
3 | CC(=O)c1ccc([N+](=O)[O-])o1 | 19% | 98% (active) | 96.5% (active) | 22% | 99% (active) | 92.2% (active) | 11% | 61% | 91.3% (active) | 0% | 97% (active) | 86.9% (active) | 21% | 99% (active) | 92.5% (active) | 38% | 99% (active) | 98.4% (active)
4 | COC(=O)/C=C1/OC(c2ccccc2)=CC1=O | 31% | 31% | 87.5% (active) | 8% | 8% | 91.7% (active) | 22% | 22% | 57% | -2% | -2% | 70.3% (active) | 0% | 0% | 85.8% (active) | 9% | 9% | 86.2% (active)
5 | CNCC(O)c1cccc(O)c1 (stereo not given) | 7% | 11% | 74.9% (active) | 2% | -9% | 14.8% | 2% | -7% | 45% | 8% | -12% | 19% | 0% | -18% | 21.2% | 1% | -5% | 31%
6 | O=S(=O)(Nc1ccccc1)c1ccccc1CC(O)(c1ccccc1)c1ccccc1 | 46% | 90% (active) | 90% (active) | 67% | 94% (active) | 93% (active) | 98% (active) | 94% (active) | 91.2% (active) | 59% | 89% (active) | 90.4% (active) | 40% | 90% (active) | 90.4% (active) | 90% (active) | 90% (active) | 89.2% (active)
7 | COc1cccc2c1OC(c1ccc(Cl)cc1)C([N+](=O)[O-])=C2 (stereo not given) | 94% (active) | 96% (active) | 85.7% (active) | 95% (active) | 95% (active) | 89% (active) | 93% (active) | 96% (active) | 87.6% (active) | 86% (active) | 95% (active) | 81.8% (active) | 97% (active) | 96% (active) | 85.5% (active) | 96% (active) | 95% (active) | 84% (active)
8 | CCOC(=O)/C(=C\c1cccc([N+](=O)[O-])c1)C(C)=O | 36% | 98% (active) | 93.2% (active) | 24% | 99% (active) | 94.8% (active) | 33% | 99% (active) | 93.2% (active) | 27% | 98% (active) | 90.5% (active) | 62% | 99% (active) | 92% (active) | 41% | 99% (active) | 92.3% (active)
9 | COc1cc2cnc(-c3ccccc3)cc2cc1OC | 14% | 71% (active) | 43.5% | 11% | 76% (active) | 17.6% | 5% | 63% | 13.9% | -15% | 99% (active) | 26.9% | 48% | 99% (active) | 81.3% (active) | 13% | 86% (active) | 19.2%
10 | O=C(O)C1C(=O)OC2CCCCC21 (stereo not given) | 0% | -4% | 3.25% | 1% | 1% | -6.45% | 1% | 0% | 0.45% | -3% | 1% | 69.4% | 0% | -3% | -0.95% | -2% | -3% | -2.4%
